Reference: PubChem BioAssay (NCI)
This is part of a sample that, as a whole, favours compounds with a hit. Of some 83,000 tested, about 20% had one in any assay.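 Activity criterion: percent growth below 10, measured after cells in 96-well plates were exposed to a single compound concentration for 48 hours.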 Values without a mark were called inactive. Activity calls are given as the source filed them.

How the values were obtained:
Test in all cases: NCI-60 one-dose screen, 48 h (100 = growth as untreated, 0 = no growth, -100 = all killed)
NCI-H23 lung = conditions: 10 µM unless noted
NCI-H226 lung = conditions: 10 µM unless noted
NCI-H322M lung = conditions: 10 µM unless noted
HOP-62 NSCLC = conditions: 10 µM unless noted
NCI-H460 lung = conditions: 10 µM unless noted
HOP-92 NSCLC = conditions: 10 µM
NCI-H522 lung = conditions: 10 µM unless noted
A549/ATCC NSCLC = conditions: 10 µM unless noted
786-0 renal = conditions: 10 µM unless noted
COLO 205 colon = conditions: 10 µM unless noted
DU-145 prostate = conditions: 10 µM unless noted
K-562 leukemia = conditions: 10 µM unless noted
MALME-3M melanoma = conditions: 10 µM unless noted
MDA-MB-231 breast = conditions: 10 µM unless noted
SF-268 CNS = conditions: 10 µM unless noted
SF-295 CNS = conditions: 10 µM unless noted
SF-539 CNS = conditions: 10 µM unless noted
UACC-257 melanoma = conditions: 10 µM unless noted
RXF 393 renal = conditions: 10 µM unless noted

Row | SMILES | growth (NCI-H23 lung) | growth (NCI-H226 lung) | growth (NCI-H322M lung) | growth (HOP-62 NSCLC) | growth (NCI-H460 lung) | growth (HOP-92 NSCLC) | growth (NCI-H522 lung) | growth (A549/ATCC NSCLC) | growth (786-0 renal) | growth (COLO 205 colon) | growth (DU-145 prostate) | growth (K-562 leukemia) | growth (MALME-3M melanoma) | growth (MDA-MB-231 breast) | growth (SF-268 CNS) | growth (SF-295 CNS) | growth (SF-539 CNS) | growth (UACC-257 melanoma) | growth (RXF 393 renal) [%]
1 | COc1ccccc1-n1cc(C#N)c(N)c1C(=O)c1ccc(Cl)cc1 | 90.8% | 97.7% | 103% | 87.7% | 87.8% | 101% | 22.4% | 94.6% | 104% | 86.8% | 93.8% | 20.8% | 59.5% | 68.2% | 85.2% | 78.8% | 91.8% | 87.5% | 
2 | O=C1Nc2ccccc2/C1=C/c1ccc(CO)n1-c1ccc(Cl)cc1 | 67% | 81% | 102% | 59.7% | 35.6% | 75.4% | 53.7% | 59% | 88.4% | 71.8% | 81.4% | 19.3% | 27.6% | 58.1% | 74.2% | 33.8% | 44.5% | 83.4% | 57.1
3 | NS(=O)(=O)c1ccc(-n2cc(CN3CCNCC3)nn2)cc1 | 106% | 101% | 113% | 102% | 108% | 113% | 98.4% | 110% | 99.4% | 116% | 111% | 95.9% | 112% | 105% | 102% | 106% | 98.7% | 111% | 111
4 | CN1CCN(Cc2ccc(NC(=O)c3cncc(C#Cc4cnc5ccc(OCC(C)(C)O)nn45)c3)cc2C(F)(F)F)CC1 | -58.4% (active) | -64.1% (active) | -22.5% (active) | -9.7% (active) | -73.9% (active) | -18.6% (active) | -35.3% (active) | -45.3% (active) | -62.3% (active) | -70% (active) | -36.8% (active) | 8.57% (active) | -67.6% (active) | -11.1% (active) | -50.4% (active) | -2.58% (active) | -83.1% (active) | -16.8% (active) | 
5 | COc1ccc(NC(=O)Nc2ccc3c(ccn3C(=O)c3cccc(F)c3)c2)cc1 | 72.5% | 69.2% | 95.1% | 91% | 31.7% | 71.6% | 78.6% | 53.9% | 58.2% | 104% | 84.5% | 86.1% | 34.2% | 78.6% | 85.3% | 90.4% | 52% | 84.2% | 
6 | O=S(=O)(NCCNc1nccc(-n2cnc3ccccc32)n1)c1ccc(C(F)(F)F)cc1 | 54.5% | 62.7% | 85.3% | 66.1% | 57.8% | 54.9% | 38.2% | 55.4% | 69.6% | 64.9% | 71.8% | 40.8% | 71.4% | 64% | 59.5% | 44.7% | 64.8% | 36.8% | 38.2
7 | COc1c(N2CC3CCCNC3C2)c(F)cc2c(=O)c(C(=O)N/N=C/c3c[nH]c4ccccc34)cn(C3CC3)c12 (stereo not given) | 102% | 107% | 105% | 109% | 107% | 79.6% | 107% | 102% | 95.1% | 107% | 104% | 3.26% (active) | 118% | 95.3% | 91.9% | 110% | 88.2% | 121% | 
8 | O=C(O)c1ccc(-n2cc(CNc3cc(F)c(F)c(F)c3)c(-c3cccc(F)c3)n2)cc1 | 84.9% | 93.9% | 97.2% | 114% | 98.8% | 104% | 91.5% | 77.2% | 112% | 126% | 101% | 84.3% | 67.2% | 94.4% | 106% | 37.1% | 97.1% | 95.1% | 
9 | C=CCn1c(SCC(=O)Nc2ccc(C(=O)/C=C/c3cc(OC)c(OC)c(OC)c3)cc2)nnc1-c1c[nH]c2ccccc12 | -11% (active) | -4.91% (active) | 53% | 70.5% | 3.42% (active) | 63.7% | 35.7% | 34.7% | 23.1% | 73.1% | 13.2% | 3.04% (active) | 68.6% | 23% | 33.1% | 68.1% | -16.2% (active) | 73% | 
